Assay outcomes as filed in PubChem BioAssay.
This is a sample that favours compounds with a hit; in the whole collection about 0.9% have one here.
LMNA splice mod = qHTS Assay for Modulators of Lamin A Splicing. HeLa LMNA splicing GFP/RFP minigene ratio, 48 h. Potency, µM (series often up to 46.1 µM), for inactives: top-dose ratio change, negative = inhibition, hits mostly inhibitors. 200,000 compounds, 0.01% hits; active = well fitted inhibition curve with a large enough effect in the signal ratio, with a control signal flat, not every such curve was filed as active; inconclusive = small, poorly fitted or top-dose-only effect, or effect the other way, or a change in a side signal; the % refers to the signal ratio
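Read-out is the ratio of GFP to DsRed2 object intensity, acquired by 488 nm laser-scanning cytometry on HeLa lamin A-EGFP minigene reporter cells. Compound incubation 48 hrs at 37 °C in Opti-MEM with 2% FBS; DMSO 0.5% final.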
TDP1 block = qHTS Assay for Inhibitors of Tyrosyl-DNA Phosphodiesterase (TDP1); Tyrosyl-DNA phosphodiesterase 1 (Homo sapiens), Q9NUW8; recombinant TDP1, AlphaScreen DNA substrate cleavage; Potency, µM (titrated, usually from 130 µM), without a hit: at the highest dose activity change, negative = inhibition, most hits filed as inhibitors; 350,000 compounds, 0.28% hits; also: nearly all actives have a fitted effect of over 40% in size
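Tdp1 1 nM final; 15 min RT w/ cpd; substrate 15 nM, 5 min; beads 10 ug/ml, 10 min; AlphaScreen read. Neg ctrl: no enzyme.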
BLM inh = qHTS Assay for Inhibitors of Bloom's syndrome helicase (BLM). RecQ-like DNA helicase BLM (Homo sapiens), P54132. recombinant BLM DNA unwinding, fluorescence dequenching. Potency, µM (highest dose often 56.1 µM), for the others: at the top dose activity change, negative = inhibition, actives largely listed as inhibitors. 350,000 compounds, 0.2% hits. AID 2528, 2010;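 also: plate controls were vehicle for no effect and no enzyme for full effect; nearly all actives have a fitted effect of over 35% in size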
APE1 inh = qHTS Assay for Inhibitors of the Human Apurinic/apyrimidinic Endonuclease 1 (APE1). DNA repair nuclease/redox regulator APEX1 (Homo sapiens), P27695. recombinant APE1, TAMRA/BHQ-2 abasic DNA cleavage fluorescence. Potency, µM (doses to about 65.8 µM), for inactives: top-dose activity change, negative = inhibition, hits mostly inhibitors. 350,000 compounds, 0.35% hits. AID 2517, 2012;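 also: plate controls were vehicle for no effect and reference inhibitor for full effect; nearly all actives have a fitted effect of over 55% in size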
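0.75 nM APE1 + cpd, 15 min RT; start w/ 50 nM TAMRA/BHQ-2 THF-abasic dsDNA; kinetic fluor 525/598 nm ×3 reads @60 s; Δ(read3−read1); normalized to DMSO and NSC13755 control wells.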
KAT2A inh = qHTS Assay for Inhibitors of GCN5L2. GCN5L2 HAT assay, ThioGlo1 CoA-SH fluorescence. 390,000 compounds, 0.21% hits. Potency, µM (top dose mostly 58.9 µM), without a hit: at the top dose activity change, negative = inhibition, usual class: inhibitors. Histone acetyltransferase KAT2A (Homo sapiens), Q92830
Target sequence (Q92830 whole entry, looked up): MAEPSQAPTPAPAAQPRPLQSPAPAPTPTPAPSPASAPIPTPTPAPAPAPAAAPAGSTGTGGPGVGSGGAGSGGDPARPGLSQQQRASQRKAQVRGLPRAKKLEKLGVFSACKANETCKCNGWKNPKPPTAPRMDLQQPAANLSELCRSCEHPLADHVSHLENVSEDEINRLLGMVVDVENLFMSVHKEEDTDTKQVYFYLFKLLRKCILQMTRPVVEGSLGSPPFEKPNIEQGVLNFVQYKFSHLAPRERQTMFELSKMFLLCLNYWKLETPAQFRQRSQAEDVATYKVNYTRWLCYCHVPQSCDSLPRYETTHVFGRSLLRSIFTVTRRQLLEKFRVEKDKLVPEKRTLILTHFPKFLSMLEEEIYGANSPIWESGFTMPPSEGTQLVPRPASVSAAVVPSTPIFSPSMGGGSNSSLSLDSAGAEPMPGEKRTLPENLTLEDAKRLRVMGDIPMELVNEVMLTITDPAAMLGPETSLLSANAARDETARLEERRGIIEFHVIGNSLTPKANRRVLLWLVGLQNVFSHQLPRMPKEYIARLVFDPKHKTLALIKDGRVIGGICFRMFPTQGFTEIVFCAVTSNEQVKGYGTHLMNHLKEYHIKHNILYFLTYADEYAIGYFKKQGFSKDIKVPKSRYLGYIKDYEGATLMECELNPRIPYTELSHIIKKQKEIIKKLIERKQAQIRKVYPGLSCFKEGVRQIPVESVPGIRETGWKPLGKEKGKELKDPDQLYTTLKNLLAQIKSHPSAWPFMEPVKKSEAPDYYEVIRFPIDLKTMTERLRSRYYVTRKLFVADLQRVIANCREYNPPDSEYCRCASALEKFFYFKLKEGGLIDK
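Titration-based screen in which CoA formation is detected via maleimide probe ThioGlo1 (50uM) turning fluorescent on thiol reaction; substrates H3(1-25) 75uM and acetyl-CoA 70uM, GCN5L2 20nM, 20 min incubation at room temperature.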
RECQ1 helicase = qHTS Assay for Inhibitors of RecQ-Like Dna Helicase 1 (RECQ1); ATP-dependent DNA helicase Q1 (Homo sapiens), P46063; 240,000 compounds, 0.54% hits; Potency, µM (doses to about 57.3 µM), inactives show at the highest dose activity, negative = inhibition, hits mostly inhibitors; RECQ1 DNA unwinding, red fluorescence kinetic read;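 also: plate controls were vehicle for no effect and no enzyme for full effect; nearly all actives have a fitted effect of over 30% in size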
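50 nM RECQ1T1 preincubated 15 min with compound in Tris pH 8.0 buffer with MgCl2, DTT, Tween-20 and 2.5 ug/ml poly(dI-dC); started with 200 nM TAMRA/BHQ-2 forked duplex and 2 mM ATP. Unwinding read as fluorescence (525/598 nm), two reads 2 h apart.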
* hit, by the source's call; i = inactive; ? = inconclusive; . = not tested or not shown; [ ] = dose if it differs, or a comment. Unless noted, calls follow the shape of the dose curve; as a rule, active = well fitted curve in the direction sought with a large enough effect; inconclusive = small, poorly fitted or top-dose-only effect, or another doubt; inactive = no such curve, though single readings can be large; an effect the other way counts as inactive or inconclusive. Unless noted, % is scaled to controls: 0 for no effect and ±100 for the full control effect; potency is read from the fitted curve at half-maximal effect.

SMILES	LMNA splice mod	TDP1 block	BLM inh	APE1 inh	KAT2A inh	RECQ1 helicase
COc1ccc(C2Nc3ccccc3C(=O)N2CCc2ccc(Cl)cc2Cl)cc1COc1ccc(NC(C)=O)cc1 (configuration not stated)	.	1.3%	.	.	.	.
C=CCn1c(N)c(C(=O)NCC2CCCO2)c2nc3ccccc3nc21 (configuration not stated)	?	1.0%	5.62µM*	-2.0%	?	-7.8%
Nc1nc(Cl)nc2c1ncn2[C@@H]1O[C@H](COP(=O)(O)OP(=O)(O)OP(=O)(O)O)[C@@H](O)[C@H]1O	.	.	.	.	-16.6%	.
CCOC(=O)C1CCN(c2nc(N)c3c(N)nc(SCC(=O)O)cc3c2C#N)CC1	.	28.2µM*	25.1µM*	?	?	?
O=C(O)CCc1nn2c3ccccc3n(Cc3ccccc3)c2nc1=O	.	-2.7%	-1.6%	1.3%	-4.7%	4.9%
COc1ccc(C(=O)N(Cc2ccccc2)Cc2ccco2)c(O)c1	.	0.3%	.	.	.	.
COc1ccc(-c2no[n+]([O-])c2C#N)cc1	.	.	.	1.2%	.	.
Cc1c(Cl)sn(-c2ccc(Cl)cc2)c1=O	.	-1.2%	0.7%	-9.0%	10µM*	28.6%
O=C(COC(=O)c1ccc(OC(F)(F)F)cc1)Nc1ncccn1	.	22.4µM*	.	?	-4.7%	.
O=C(COc1ccc2oc(-c3ccccc3)cc(=O)c2c1)NCc1ccco1	4.9%	50.1µM*	-17.1%	?	-5.9%	-12.0%
O=C(O)c1ccc(/C=C/c2nc3sc4c(c3c(=O)[nH]2)CCC4)cc1	?	50.1µM*	-2.1%	?	-11.4%	-12.3%
CC1(C)S[C@@H]2[C@H](NC(=O)C(N)c3ccccc3)C(=O)N2[C@H]1C(=O)O (some centres not stated)	?	?	-0.8%[21.4 µM]	12.6µM*	4.2%[21.4 µM]	-24.3%[25.9 µM]
Cc1cc2c(NC(=O)Nc3ccc(C(C)(C)C)cc3)cccc2nn1	.	3.7%	-21.0%	-15.3%	-9.1%	i
COc1ccc(C2=Nn3c(nnc3-c3cccc(OC)c3OC)SC2)c(OC)c1	.	9.1%	-6.4%	-2.9%	.	i
Cc1ccccc1C(=O)N=c1ccn(-c2nc3ccccc3nc2NS(=O)(=O)c2ccccc2)cc1	.	2.4%	-5.5%	-12.5%	-12.3%	.
COc1ccc(/C=C/c2nnc(NC(=O)COc3ccc(Cl)cc3)s2)cc1	.	1.5%	.	.	.	.
CCc1ccc(/C=C2/SC(=S)N(CCC(=O)Nc3cccc(C(=O)O)c3)C2=O)cc1	.	28.2µM*	-5.2%	?	?	.
Cc1c(C)c2cc(Cl)c(O)c(CN3CCN(C)CC3)c2oc1=O	-14.4%	7.0%	0.5%	3.8%	25.1µM*	-4.6%
O=C(CN1C(=O)c2cccc3cccc1c23)Nc1ccc2c(c1)OCO2	-24.0%	5.2%	-6.4%	-2.6%	3.55µM*	-2.6%
Cc1cc(C)c2nc(N3CCCC(C(=O)NCc4ccccc4F)C3)sc2c1 (configuration not stated)	.	-2.9%	-3.4%	.	1.6%	.
Cc1ccc(-c2nc3ccccc3nc2-c2ccccc2)cc1	.	79.4µM*	-7.9%	-8.5%	-5.0%	.
CC(=O)OCC(NC(=O)C(COCc1ccccc1)NC(=O)OC(C)(C)C)C1OC(n2ccc(=O)[nH]c2=O)C(OC(C)=O)C1OC(C)=O (configuration not stated)	.	9.1%	0.3%	-5.1%	.	14.4%
Cc1ccccc1-c1cc(-n2ccnc2)ncn1	?	25.1µM*	0.0%	2.4%	-1.1%	1.2%
Clc1nssc1=Nc1nncs1	.	-4.8%	.	-0.1%	2.24µM*	.
